From PubChem BioAssay (NCATS) come the findings set out here.

The target in assay [1] is Glucocorticoid receptor (Homo sapiens) (UniProt P04150). As to the kind of experiment: GR-GFP Redistribution (AID 450;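 active = compounds whose dose series gives a full or clear partial fitted curve of increased nuclear translocation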; note: potency is the fitted concentration of half-maximal effect). The following applies: U2OS GR-GFP nuclear translocation, laser cytometry, 2 h.
Assay [2] has the same target. The assay is described as follows: GR-EFC Redistribution (AID 451; calls by dose curve; note: potency is the fitted concentration of half-maximal effect). The note with it: CHO-K1 GR-EFC translocation, beta-gal luminescence, 2 h. In a few lines: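 Translocation of GR-ED fusion to nuclear EA restores b-gal, read by luminescence after 1 h room-temperature detection. Engineered CHO-K1 biosensor cells, 1,000/well, exposed 2 h at 37 C to titrations up to 46 uM final.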

Assay [3] deals with Mitogen-activated protein kinase 10 (Mus musculus) (UniProt Q61831). As to the kind of experiment: JNK3 AlphaScreen Assay (AID 530; active = well fitted curve in either direction with a large enough effect, not every such curve was filed as active;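 note: kinase came from lysate of stimulated human HepG2 cells; signal reports phosphorylation of biotinylated GST-cJun 1-79 at Ser73 with 10 µM ATP; % is set by controls: 0 for no effect and ±100 for the full control effect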). In a few lines: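 Kinase buffer: 20 mM Tris-HCl pH 7.6, 10 mM MgCl2, 1 mM DTT, 0.1 mM Na3VO4, 0.01% Tween-20; ATP 10 uM. Substrate biotin-GST-cJun(1-79), enzyme from activated HepG2 lysates. Detection by Ser73 phospho-antibody AlphaScreen.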
(Bead proximity is the source of the signal in Alpha formats.)

For assay [4], the target named is 3',5'-cyclic-AMP phosphodiesterase 4B (Homo sapiens) (UniProt Q07343). As to the kind of experiment: qHTS Assay for Inhibitors of PDE-IV (AID 607; active = well fitted activation curve with a large enough effect in the main read-out, with a control signal flat, not every such curve was filed as active; note: % of control where 0% means no effect). In a few lines: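 HEK293 ACTOne cells with CNG channel (1000/well), endogenous PDE4; membrane potential dye, compounds up to 22.9 uM final. Fluorescence Ex 535/Em 590; RO 20-1724 (100 uM final) as reference.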
A general note: In qHTS, concentration-response curves come from the screen itself.

Assay [5] in a line: qHTS Assay for Lipid Storage Modulators (AID 1519; calls by dose curve; for activity change, negative = inhibition: % is set by controls: 0 for no effect and ±100 for the full control effect). The following applies: Drosophila S3 cells, BODIPY lipid droplet/cell ratio, laser cytometry, cells loaded with oleic acid. The method in brief: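 Cells seeded at 5,000 per well were treated with compounds over a concentration series and loaded with oleic acid (400 uM, as added). Lipid droplet fluorescence (488 nm excitation, 500-530 nm channel) was read by laser-scanning cytometry and normalized to 20 uM Triacsin C.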

Assay [6] concerns the target Ubiquitin carboxyl-terminal hydrolase 1 (Homo sapiens) (UniProt O94782). The assay is described as follows: Inhibitors of USP1/UAF1: Pilot qHTS (AID 504865).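 Note: rhodamine fluorescence freed from ubiquitin-rhodamine substrate followed over time; top concentration of the series differs between compounds; % is set by controls: 0 for no effect and ±100 for the full control effect; nearly all actives have a fitted effect of over 35% in size.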 In a few lines:
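USP1/UAF1 complex at 1 nM preincubated 15 min at room temperature with compound, then Ub-Rho substrate added at 150 nM final. Fluorescence (480/540 nm) read kinetically in 50 mM HEPES pH 7.8, 0.5 mM EDTA, 1 mM TCEP, 0.1 mg/ml BSA, 0.01% Tween-20.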

In assay [7] the target is DNA dC->dU-editing enzyme APOBEC-3G (Homo sapiens) (UniProt Q9HC16). The assay is described as follows: qHTS for inhibitors of Vif-A3G interactions: Validation (AID 588379). Note: 0% is about no effect. The method in brief: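 Yellow fluorescence (Ex 488, Em 500-530) of Vif-coexpressing HeLa A3G-eYFP cells, scanned by Acumen cytometer, reports blocked A3G degradation. Cells plated at 700/well overnight at 37 deg C before compound addition, then a further overnight compound incubation at 37 deg C.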

The test system of assay [8] is Zika virus NS2B-NS3 protease. The assay is described as follows: Primary screen GU AMC qHTS for Zika virus inhibitors (AID 1347154).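 Note: 0% = no-inhibitor control and -100% = no-enzyme control; nearly all actives have a fitted effect of over 70% in size.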 The method in brief: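 Fluorogenic AMC-substrate cleavage by noncovalent NS2B-NS3 protease complex (25 nM, pH 8.0 Tris buffer with Tween 20) followed for 15 minutes at room temperature (~20% conversion). Percent inhibition from ex340/em450 signal change, fitted by 4-parameter Hill equation.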

Assay [9] can be described thus: Primary qHTS for small molecule stabilizers of the endoplasmic reticulum resident proteome: Secreted ER Calcium Modulated Protein (SERCaMP) assay (AID 1508630). Note: % is set by controls: 0 for no effect and ±100 for the full control effect. The method in brief:
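The SH-SY5Y reporter protocol was run at 3 concentrations up to 38.3 uM (primary) or 11 concentrations (follow-up): 16 h compound, 100 nM thapsigargin for 4 h, then extracellular luciferase luminescence.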

Assay [10] concerns the target Cytochrome P450 1A2 (Homo sapiens) (UniProt P05177). The assay is described as follows: p450-cyp1a2 (AID 410; calls by dose curve; note: potency is the fitted concentration of half-maximal effect). In a few lines: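 20nM CYP1A2, 100uM Luciferin-ME (=Km), 100mM KPO4; cpd 10 min RT; +NADPH regen, 60 min RT; stop/detect 20 min; luminescence. Normalized to furafylline 57 uM = full inhibition.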
Assay [11] in a line: Stat Signaling Pathway (AID 446; active = well fitted curve in either direction with a large enough effect, not every such curve was filed as active;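 note: ME-180 cervical cancer cells given 40 pM IL-6 alongside compound; SIE-controlled beta-lactamase reporter measured as 460/530 nm FRET emission ratio; % is set by controls: 0 for no effect and ±100 for the full control effect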). In a few lines:
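Normalization used AC90 stimulation (300 pM IL-6) and AC90 inhibition (125 nM pan-JAK inhibitor at 40 pM IL-6). The underlying signal is SIE-driven beta-lactamase in ME-180 cells after 5 h IL-6 exposure with compound.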

In assay [12] the target is Guanine nucleotide-binding protein G(i) subunit alpha-1 (Homo sapiens) (UniProt P63096). As to the kind of experiment: qHTS Assay for Inhibitors of RGS12 GoLoco Motif Activity (Green Fluorophore) (AID 879).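 Note: 0% = labeled peptide with Gαi1 and full inhibition = labeled peptide alone without protein; negative values mean loss of peptide binding seen as reduced polarization.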 The method in brief:
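A drop in FITC polarization marked displacement of the FITC-tagged RGS12 GoLoco peptide (10 nM) from Gαi1 (50 nM). Compounds were incubated 10 min at room temperature in Tris pH 7.5 buffer containing 150 mM NaCl, 0.1 mM GDP and 0.05% NP40; unlabeled peptide titration served as control.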

Assay [13] deals with Pyruvate kinase (Leishmania mexicana) (UniProt Q27686). As to the kind of experiment: qHTS Validation Assay for Inhibitors of Leishmania Mexicana Pyruvate Kinase (AID 945).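 Note: 0% = DMSO only neutral control wells.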 In a few lines:
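An endpoint luciferase assay: 0.2 nM LmPYK E451W turns over 0.5 mM PEP with 0.1 mM ADP for 1 h at room temperature, pH 7.2, before PKLight addition. Values are normalized to DMSO-only wells.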

The target in assay [14] is Pyruvate kinase PKM (Homo sapiens) (UniProt P14618). The assay is described as follows: qHTS Assay for Activators of Human Muscle Pyruvate Kinase (AID 954; active = well fitted curve in the direction sought with a large enough effect, not every such curve was filed as active;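 note: 0% = uninhibited enzyme and -100% = no enzyme or full thiadiazolimine inhibition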). In a few lines: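 Compound pinned into substrate mix (0.5 mM PEP, 0.1 mM ADP), then 0.1 nM PKM2 added; 1 h, RT. Stop/detection luciferase reagent added, luminescence read. Normalized to no-inhibition and no-enzyme or reference-inhibitor controls.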

Assay [15] concerns the target Alpha-galactosidase A (Homo sapiens) (UniProt P06280). The assay is described as follows: Counterscreen for Glucocerebrosidase Inhibitors: qHTS Assay for Human alpha-Galactosidase at pH 4.5 (AID 992). Note: 0% is about no effect. In a few lines: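 Steps: enzyme (2 nM final), then compound across 0.7 nM to 77 uM, then 80 uM fluorogenic galactopyranoside substrate; incubate 20 min at room temperature; quench at pH 10; measure fluorescence at 365/440 nm.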
(In general: The purpose of a counterscreen is to sort out artefacts and off-target activity.)

The target of assay [16] is alpha-glucosidase (Oryza sativa, rice) (UniProt Q653V4). As to the kind of experiment: Counterscreen for Glucocerebrosidase Inhibitors: qHTS Assay for Rice alpha-Glucosidase at pH 5.0 (AID 997).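 Note: 0% = full activity with enzyme and -100% = basal without enzyme.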 In a few lines: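 Endpoint fluorogenic assay at pH 5.0: compounds (0.7 nM to 77 uM) titrated against 4 nM rice enzyme and 400 uM 4-MU-alpha-glucoside for 20 min at room temperature; NaOH/glycine stop, read ex 365/em 440 nm, Hill-fitted AC50.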

The target in assay [17] is Alpha-galactosidase (Coffea arabica) (UniProt Q42656). The assay is described as follows: Counterscreen for Glucocerebrosidase Inhibitors: qHTS Assay for Coffee Bean alpha-Galactosidase at pH 5.9 (AID 998).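 Note: plate controls were uninhibited enzyme for no effect and no-enzyme basal signal for full effect.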 The method in brief:
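Fluorogenic 4-MU substrate hydrolysis, 80 uM substrate and 2 nM coffee bean alpha-galactosidase, pH 5.9 citrate buffer, 20 min at room temperature, then NaOH/glycine stop. Titration 0.7 nM–77 uM, normalized to no-enzyme and enzyme controls, AC50 via Hill equation.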

The mark [18] stands for this setting: measured here: cell count channel max response.
[19] abbreviates: measured here: lipid channel max response.

Where “and” joins values, the source holds several entries; their conditions need not be identical. Equal entries are not always repeated. Records with an inconclusive call do not appear. Calls of active or inactive are those of the source. Unless noted, calls come from the whole dose curve; as a rule, active = well fitted curve in the direction sought with a large enough effect; inconclusive = small, poorly fitted or top-dose-only effect, or another doubt; inactive = no such curve, though single readings can be large; an effect the other way counts as inactive or inconclusive.

DNA dC->dU-editing enzyme APOBEC-3G (Homo sapiens), sequence (Q9HC16 whole entry, looked up): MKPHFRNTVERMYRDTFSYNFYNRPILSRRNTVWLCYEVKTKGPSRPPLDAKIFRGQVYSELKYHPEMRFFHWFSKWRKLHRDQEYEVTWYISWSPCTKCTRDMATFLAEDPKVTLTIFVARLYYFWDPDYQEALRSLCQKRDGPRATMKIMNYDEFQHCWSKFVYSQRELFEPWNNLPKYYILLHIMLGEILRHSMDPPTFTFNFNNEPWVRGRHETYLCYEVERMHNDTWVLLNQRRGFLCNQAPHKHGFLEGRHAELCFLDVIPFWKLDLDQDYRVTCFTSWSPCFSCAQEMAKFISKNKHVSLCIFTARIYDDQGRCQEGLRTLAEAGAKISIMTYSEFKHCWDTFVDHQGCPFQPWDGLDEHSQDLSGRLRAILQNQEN
Cytochrome P450 1A2 (Homo sapiens), sequence (P05177 whole entry, looked up): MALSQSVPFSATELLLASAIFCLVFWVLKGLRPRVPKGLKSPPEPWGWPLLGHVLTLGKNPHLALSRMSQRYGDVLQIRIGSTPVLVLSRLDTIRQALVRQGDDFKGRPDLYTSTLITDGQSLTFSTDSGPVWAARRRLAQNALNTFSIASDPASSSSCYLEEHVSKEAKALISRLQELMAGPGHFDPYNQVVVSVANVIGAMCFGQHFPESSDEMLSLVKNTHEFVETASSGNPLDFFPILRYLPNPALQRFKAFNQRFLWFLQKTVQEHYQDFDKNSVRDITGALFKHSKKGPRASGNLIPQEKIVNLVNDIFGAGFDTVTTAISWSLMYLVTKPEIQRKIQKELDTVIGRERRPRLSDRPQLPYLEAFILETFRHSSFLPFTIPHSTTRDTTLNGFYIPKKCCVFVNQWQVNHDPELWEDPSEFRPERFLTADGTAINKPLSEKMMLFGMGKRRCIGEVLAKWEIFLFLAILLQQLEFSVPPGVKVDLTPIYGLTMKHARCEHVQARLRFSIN
3',5'-cyclic-AMP phosphodiesterase 4B (Homo sapiens), sequence (Q07343 whole entry, looked up): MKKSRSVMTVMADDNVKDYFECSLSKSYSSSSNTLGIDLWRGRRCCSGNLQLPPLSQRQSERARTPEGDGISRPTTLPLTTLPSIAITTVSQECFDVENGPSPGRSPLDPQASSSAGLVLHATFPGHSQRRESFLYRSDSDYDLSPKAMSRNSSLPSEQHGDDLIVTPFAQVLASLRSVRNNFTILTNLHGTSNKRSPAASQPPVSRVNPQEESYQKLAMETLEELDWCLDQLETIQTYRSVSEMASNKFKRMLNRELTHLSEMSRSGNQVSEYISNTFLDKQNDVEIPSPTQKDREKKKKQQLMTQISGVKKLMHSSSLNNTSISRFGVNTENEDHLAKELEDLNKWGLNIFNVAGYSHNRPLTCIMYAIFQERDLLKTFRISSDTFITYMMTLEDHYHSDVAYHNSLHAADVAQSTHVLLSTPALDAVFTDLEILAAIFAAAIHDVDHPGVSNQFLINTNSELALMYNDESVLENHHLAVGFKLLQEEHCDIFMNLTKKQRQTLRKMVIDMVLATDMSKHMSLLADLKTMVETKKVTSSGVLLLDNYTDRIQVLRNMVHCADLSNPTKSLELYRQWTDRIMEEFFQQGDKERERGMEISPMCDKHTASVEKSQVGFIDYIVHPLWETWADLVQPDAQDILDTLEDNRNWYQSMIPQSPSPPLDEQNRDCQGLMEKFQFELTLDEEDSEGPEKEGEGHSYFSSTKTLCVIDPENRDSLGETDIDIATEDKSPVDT
Glucocorticoid receptor (Homo sapiens), sequence (P04150 whole entry, looked up, the tested form may be a part): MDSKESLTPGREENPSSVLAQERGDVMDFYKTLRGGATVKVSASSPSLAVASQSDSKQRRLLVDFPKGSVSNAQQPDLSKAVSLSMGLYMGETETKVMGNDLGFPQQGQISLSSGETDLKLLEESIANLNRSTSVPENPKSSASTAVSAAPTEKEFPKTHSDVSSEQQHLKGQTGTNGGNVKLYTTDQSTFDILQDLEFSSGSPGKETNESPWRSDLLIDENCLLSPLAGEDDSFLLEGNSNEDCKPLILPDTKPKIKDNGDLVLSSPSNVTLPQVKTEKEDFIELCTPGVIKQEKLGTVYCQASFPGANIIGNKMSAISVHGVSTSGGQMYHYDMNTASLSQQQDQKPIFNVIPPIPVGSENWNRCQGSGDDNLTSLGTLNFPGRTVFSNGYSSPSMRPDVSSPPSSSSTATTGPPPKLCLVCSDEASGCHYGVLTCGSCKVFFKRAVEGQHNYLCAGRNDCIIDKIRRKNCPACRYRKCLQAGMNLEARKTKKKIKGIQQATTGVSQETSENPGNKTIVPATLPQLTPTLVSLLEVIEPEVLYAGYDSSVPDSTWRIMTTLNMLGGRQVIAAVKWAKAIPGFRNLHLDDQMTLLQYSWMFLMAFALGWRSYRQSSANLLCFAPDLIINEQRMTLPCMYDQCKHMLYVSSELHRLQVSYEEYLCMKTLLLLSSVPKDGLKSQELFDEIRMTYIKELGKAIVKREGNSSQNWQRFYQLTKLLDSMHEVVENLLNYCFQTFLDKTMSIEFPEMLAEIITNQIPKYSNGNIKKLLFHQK
Ubiquitin carboxyl-terminal hydrolase 1 (Homo sapiens), sequence (O94782 whole entry, looked up): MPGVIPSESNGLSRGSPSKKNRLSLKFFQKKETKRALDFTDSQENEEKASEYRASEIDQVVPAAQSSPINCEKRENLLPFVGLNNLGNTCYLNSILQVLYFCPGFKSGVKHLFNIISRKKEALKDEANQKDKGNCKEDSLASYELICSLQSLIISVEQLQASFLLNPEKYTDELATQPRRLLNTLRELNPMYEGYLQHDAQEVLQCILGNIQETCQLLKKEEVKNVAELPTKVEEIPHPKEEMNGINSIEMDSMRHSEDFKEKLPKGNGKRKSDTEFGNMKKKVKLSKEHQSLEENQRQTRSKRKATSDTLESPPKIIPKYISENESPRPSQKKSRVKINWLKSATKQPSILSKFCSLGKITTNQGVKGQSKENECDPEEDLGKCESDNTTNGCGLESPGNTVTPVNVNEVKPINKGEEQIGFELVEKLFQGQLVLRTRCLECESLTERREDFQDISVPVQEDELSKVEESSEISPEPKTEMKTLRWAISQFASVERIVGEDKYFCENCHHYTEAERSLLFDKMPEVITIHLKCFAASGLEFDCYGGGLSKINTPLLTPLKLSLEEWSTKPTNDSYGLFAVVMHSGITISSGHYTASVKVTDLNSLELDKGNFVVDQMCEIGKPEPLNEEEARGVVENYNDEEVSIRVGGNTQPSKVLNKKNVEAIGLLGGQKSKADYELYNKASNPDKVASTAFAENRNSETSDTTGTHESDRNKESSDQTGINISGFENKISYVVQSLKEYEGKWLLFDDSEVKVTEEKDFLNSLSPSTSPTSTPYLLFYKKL
Pyruvate kinase PKM (Homo sapiens), sequence (P14618 whole entry, looked up): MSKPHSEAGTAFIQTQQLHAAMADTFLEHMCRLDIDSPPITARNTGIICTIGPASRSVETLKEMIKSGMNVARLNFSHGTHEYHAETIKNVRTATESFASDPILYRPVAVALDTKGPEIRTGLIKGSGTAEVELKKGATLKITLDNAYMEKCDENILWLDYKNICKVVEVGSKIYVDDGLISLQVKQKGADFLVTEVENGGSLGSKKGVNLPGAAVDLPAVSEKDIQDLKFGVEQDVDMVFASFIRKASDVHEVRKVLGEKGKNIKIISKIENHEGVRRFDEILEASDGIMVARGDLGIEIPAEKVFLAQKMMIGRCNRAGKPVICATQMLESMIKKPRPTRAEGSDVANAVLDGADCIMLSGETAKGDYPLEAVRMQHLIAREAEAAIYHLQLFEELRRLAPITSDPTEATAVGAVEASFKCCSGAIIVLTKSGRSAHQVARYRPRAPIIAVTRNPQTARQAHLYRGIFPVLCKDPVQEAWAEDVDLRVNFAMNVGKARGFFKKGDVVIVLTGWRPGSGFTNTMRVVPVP
Pyruvate kinase (Leishmania mexicana), sequence (Q27686 2-499 E452W): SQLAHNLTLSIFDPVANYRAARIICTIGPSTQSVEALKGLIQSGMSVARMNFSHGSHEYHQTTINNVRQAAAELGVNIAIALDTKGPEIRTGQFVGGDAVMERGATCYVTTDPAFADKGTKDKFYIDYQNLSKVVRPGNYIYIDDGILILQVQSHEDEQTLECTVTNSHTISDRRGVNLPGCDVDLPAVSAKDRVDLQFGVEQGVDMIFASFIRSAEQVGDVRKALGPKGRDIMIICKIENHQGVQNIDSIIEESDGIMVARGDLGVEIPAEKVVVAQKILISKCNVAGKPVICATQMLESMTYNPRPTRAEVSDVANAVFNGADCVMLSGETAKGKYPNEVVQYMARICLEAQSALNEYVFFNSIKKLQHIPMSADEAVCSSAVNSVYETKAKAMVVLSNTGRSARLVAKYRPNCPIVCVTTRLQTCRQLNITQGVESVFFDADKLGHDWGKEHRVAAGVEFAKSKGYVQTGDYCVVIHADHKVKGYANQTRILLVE
Alpha-galactosidase A (Homo sapiens), sequence (P06280 whole entry, looked up): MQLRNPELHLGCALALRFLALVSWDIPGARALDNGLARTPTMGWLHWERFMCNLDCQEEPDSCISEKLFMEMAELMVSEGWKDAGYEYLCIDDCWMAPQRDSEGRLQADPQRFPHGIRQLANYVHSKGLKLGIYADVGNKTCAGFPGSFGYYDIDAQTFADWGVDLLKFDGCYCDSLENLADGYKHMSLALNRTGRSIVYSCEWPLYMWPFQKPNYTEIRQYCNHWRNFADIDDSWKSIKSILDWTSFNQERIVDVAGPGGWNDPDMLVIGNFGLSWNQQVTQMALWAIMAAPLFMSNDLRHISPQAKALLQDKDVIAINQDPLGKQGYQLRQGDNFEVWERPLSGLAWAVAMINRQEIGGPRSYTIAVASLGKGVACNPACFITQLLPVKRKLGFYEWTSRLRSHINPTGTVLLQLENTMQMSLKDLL
Guanine nucleotide-binding protein G(i) subunit alpha-1 (Homo sapiens), sequence (P63096 whole entry, looked up): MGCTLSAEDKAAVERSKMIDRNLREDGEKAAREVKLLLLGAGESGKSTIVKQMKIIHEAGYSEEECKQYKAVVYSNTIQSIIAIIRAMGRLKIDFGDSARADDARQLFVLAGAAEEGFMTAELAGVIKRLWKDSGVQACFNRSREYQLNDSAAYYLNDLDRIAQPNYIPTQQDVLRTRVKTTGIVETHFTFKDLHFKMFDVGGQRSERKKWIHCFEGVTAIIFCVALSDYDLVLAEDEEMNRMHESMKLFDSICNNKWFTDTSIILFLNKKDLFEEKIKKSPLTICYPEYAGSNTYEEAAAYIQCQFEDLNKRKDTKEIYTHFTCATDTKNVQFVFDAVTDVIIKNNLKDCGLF

For the compound `N[C@@H](CCCCP(=O)(O)O)C(=O)O`, the Potency in [1] and in assay [2] was > 46 µM (inactive) throughout. The compound was classed as inactive in assay [3]. Besides, the Potency result in assay [4], in assay [6], in [7], in assay [8] and in [9] was “inactive” in each case. Moreover, in assay [5] (at 57.5 µM (top of the series)), the activity change, negative = inhibition is 0.372% (inactive). For the same compound, the max response is -29.3% in [5] (setting [18]) and -29% in assay [5] (setting [19]).

In the case of `CCN1C[C@]2(C)CC[C@H](O)[C@@]34C5C[C@@H]6[C@@H](OC)C[C@@](O)(C5[C@H]6O)[C@@H](CC23)[C@@H]14` (stereo partly specified), the activity change, negative = inhibition in [5] (at 57.5 µM (top of the series)) is 1.68% (inactive). Also, the max response in assay [5] (setting [18]) is -11.5%; in [5] (setting [19]) it was -11%. Also, the Potency result in assay [7], in [8] and in [9] was “inactive” each time.

`CC[N+](CC)(CCCNC1=CC(=O)C(NCCC[N+](CC)(CC)Cc2ccccc2)=CC1=O)Cc1ccccc1`: the Potency in assay [2] is > 46 µM (inactive). Also, the activity change, negative = inhibition in [5] (at 57.5 µM (top of the series)) was 3.42% (inactive). Moreover, the max response was -5.38% in [5] (setting [18]) and -3.95% in [5] (setting [19]). The Potency result in assay [8] and in assay [9] was “inactive” in each case.

For the compound `O=C(O)[C@H]1[C@H]2CN[C@H](C(=O)O)[C@H]21`, the results for the Potency in [10] and in assay [2] were 31.6 µM (active) and > 46 µM (inactive), respectively. Further, the Potency result in [4], in [7], in assay [8] and in [9] was “inactive” in each case. Further, the activity change, negative = inhibition in assay [5] (at 57.5 µM (top of the series)) is -5.1% (inactive). Further, the max response in assay [5] (setting [18]) was -11.8%; in [5] (setting [19]), -16.1%.

`CN1C[C@H](CNC(=O)OCc2ccccc2)C[C@H]2c3cccc4c3c(cn4C)C[C@@H]21`: the compound was called inactive in assay [11] and in assay [3]. For the same compound, the Potency in assay [2] is > 20.6 µM (inactive) and > 46 µM (inactive). The Potency result in [4], in assay [7], in assay [8] and in [9] was “inactive” each time. In [5] (at 25.7 µM (top of the series)), the activity change, negative = inhibition is -3.64% (inactive). Further, the values for the max response in [5] (setting [18]) and in [5] (setting [19]) were -21.4% and -20.5%, respectively.

As to `NC(N)=Nc1ccc2[nH]c3c(c2c1)C[C@]1(O)[C@@H]2Cc4ccc(O)c5c4[C@]1(CCN2CC1CC1)[C@@H]3O5`, the Potency entry in assay [10], in [4], in assay [6], in assay [7], in [8] and in assay [9] was “inactive” each time. Besides, in assay [2], the Potency was > 46 µM (inactive). Also, in assay [5] (at 57.5 µM (top of the series)), the activity change, negative = inhibition is -1.94% (inactive). Further, the max response in assay [5] (setting [18]) amounted to 2.17%; in [5] (setting [19]), 1.06%.

For the compound `CP(=O)(O)CCCN`, the Potency result in assay [10], in assay [4], in assay [8] and in assay [9] was “inactive” throughout. Also, the outcome in [11], in assay [3], in [12], in [13], in assay [14] and in assay [15] was inactive. Further, the result in [16] and in assay [17] was inactive. For the same compound, the Potency in assay [1] and in assay [2] was > 46 µM (inactive) each time.
